Experimental findings from PubChem BioAssay (NCI) are described below.

About 79,000 compounds went through this panel and 15% of them were active in at least one assay; those are over-represented in the sample as a whole. Unmarked numbers belong to inactive results. The source made the active and inactive calls. Rule as the data show it: active = growth inhibition above about 70%; inactive = the rest.

The nature of assay [1]: NCI Yeast Anticancer Drug Screen. Data for the rad50 strain (AID 155).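 Also: 0% = growth of vehicle-only cultures of the same strain.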 The following applies: S. cerevisiae rad50 strain growth inhibition; at 50.0 µM; stronger effect = higher value. The gist of the method:
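A DNA repair-deficient yeast mutant serves as the test organism; compound-induced growth inhibition is calculated against vehicle-treated cells.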

Assay [2] can be described thus: NCI Yeast Anticancer Drug Screen. Data for the mec2-1 strain (AID 157). The following applies: S. cerevisiae mec2-1 strain, at 50.0 µM, stronger effect = higher value. The gist of the method: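 Test agents were screened against the mec2-1 yeast strain, with defined DNA repair or cell cycle alteration. Growth was scored as inhibition against vehicle-only controls.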
A short description of assay [3]: NCI Yeast Anticancer Drug Screen. Data for the sgs1 mgt1 strain (AID 161).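 Also: 0% = growth of cultures given vehicle only.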 The following applies: S. cerevisiae sgs1 mgt1 strain, at 50.0 µM, stronger effect = higher value. The gist of the method:
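Test agents were incubated with a DNA-repair-mutant yeast strain. Growth was then read and compared against vehicle-treated controls.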

Assay [4] in a line: NCI Yeast Anticancer Drug Screen. Data for the cln2 rad14 strain (AID 165).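 Also: 0% = growth equal to vehicle treated cultures.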 The following applies: S. cerevisiae cln2 rad14 strain, at 50.0 µM, stronger effect = higher value. The gist of the method: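 Growth of compound-exposed yeast (cln2 rad14 genotype) measured and expressed as inhibition relative to vehicle.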
Assay [5] in a line: NCI Yeast Anticancer Drug Screen. Data for the bub3 strain (AID 167). The settings on record: S. cerevisiae bub3 mutant strain, at 50.0 µM, stronger effect = higher value. The gist of the method: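 Inhibition values come from growth of compound-treated mutant yeast normalised to vehicle-treated controls.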
Assay [6] in a line: NCI Yeast Anticancer Drug Screen. Data for the mlh1 rad18 strain (AID 175). The following applies: S. cerevisiae mlh1 rad18 strain growth inhibition; at 50.0 µM; stronger effect = higher value. The gist of the method: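 In this whole-cell yeast screen, a strain with altered DNA damage repair is challenged with compound, and its growth is measured against matched vehicle-treated controls.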

`CC(=O)OC1CCC2(C)C(CCC34OC23CCC2(C)C(C(C)CCCC(C)C)CCC24C)C1(C)C` (stereo not given): the growth inhibition in assay [1] is 45.4%; in assay [2] it was 16.4%; in assay [3], 39.5%; in assay [4] it was 1%; in assay [5] it was -1%; in assay [6], 28.4%.

On to `CCCCC1CCC(C(=O)O)=NC1` (stereo not given), for which the growth inhibition in assay [1] was 5.65%; in assay [2], 6.7%; in assay [3], 25.1%; in assay [4], -9.95%; in assay [5], -0.45%; in assay [6], -11.4%.

`O=c1oc2ccc(Br)cc2cc1-n1nnc2ccccc21`: the growth inhibition in assay [1] was -0.45%; in assay [2], -6.55%; in assay [3], 2.45%; in assay [4] it was 0.6%; in assay [5], 15.9%; in assay [6], 5.55%.

Take `N#CC(C#N)=C/C=C/C=C/c1c(Cl)cccc1Cl`: the growth inhibition in assay [1] was -6%; in assay [2], 1.8%; in assay [3], 0.95%; in assay [4] it was -3.25%; in assay [5], -6.8%; in assay [6], -14.4%.

`O=c1ccccc2cccc(O)c12`: the growth inhibition in assay [1] was 8.25%; in assay [2], 0.2%; in assay [3], -1.35%; in assay [4], -17.4%; in assay [5], 8.15%; in assay [6] it was 10.3%.

As for `CC(O)COC(C)COC(C)c1ccccc1` (stereo not given), the growth inhibition in assay [1] was 1.6%; in assay [2], 0.3%; in assay [3] it was -4%; in assay [4], -2.35%; in assay [5], 2.2%; in assay [6], 4.65%.

As for `O=C(CCc1ccccc1C(=O)O)c1ccccc1O`, the growth inhibition in assay [1] was 0.7%; in assay [2] it was -9.55%; in assay [3], -3.35%; in assay [4] it was 17.2%; in assay [5] it was 5.5%; in assay [6], -7.6%.

In the case of `COc1ccccc1NC(C)=O`, the growth inhibition was 8.15% in assay [1]; 5.8% in assay [2]; 0.15% in assay [3]; 6% in assay [4]; 11.4% in assay [5]; -30.4% in assay [6].

With `CC(=O)OCC1OC(n2c3c(cc(C#N)c2=S)CCCCC3)C(OC(C)=O)C(OC(C)=O)C1OC(C)=O` (stereo not given), the growth inhibition was 27.1% in assay [1]; -1.7% in assay [2]; 3.1% in assay [3]; -32.9% in assay [4]; -0.8% in assay [5]; -7.1% in assay [6].

As for `Cc1ccc(Cl)cc1NC(=O)Oc1cc(C)c(Cl)c(C)c1`, the growth inhibition in assay [1] is 1%; in assay [2], 8.2%; in assay [3] it was -4.1%; in assay [4], 6.85%; in assay [5] it was 25.7%; in assay [6], 4.35%.

Regarding `[O-][n+]1ccc(Cl)cc1`, the growth inhibition in assay [1] is -4.15%; in assay [2] it was -14.8%; in assay [3], -19%; in assay [4], -15.2%; in assay [5] it was -10.1%; in assay [6] it was -9.35%.

Turning to `Cn1nc(-c2ccccc2)c(C(=O)/C=C/c2ccc(Cl)cc2)c(N2CCCCC2)c1=O`, the growth inhibition was -30.9% in assay [1]; -21.9% in assay [2]; -36.2% in assay [3]; 1.75% in assay [4]; -22.9% in assay [5]; -22.2% in assay [6].

For `CCCCCCC(/C=C/c1ccc(Cl)c(Cl)c1)=N\Nc1ccccc1`, the growth inhibition is 3.55% in assay [1]; -15.9% in assay [2]; 14.8% in assay [3]; -19.7% in assay [4]; -4.3% in assay [5]; -12.3% in assay [6].

For `COC1=C(N)C(=O)c2nc(-c3nc(C(=O)O)c(C)c(Br)c3N)ccc2C1=O`, the growth inhibition was 89.3% (active) in assay [1]; 92.2% (active) in assay [2]; 84.9% (active) in assay [3]; 89.2% (active) in assay [4]; 80.5% (active) in assay [5]; 92.7% (active) in assay [6].

Turning to `O=C1OC(C2OC(=O)C(=O)C2C(=O)c2cccc([N+](=O)[O-])c2)C(C(=O)c2cccc([N+](=O)[O-])c2)C1=O` (stereo not given), the growth inhibition was 0.5% in assay [1]; 40.9% in assay [2]; 13.3% in assay [3]; -33.6% in assay [4]; -36.5% in assay [5]; 29.6% in assay [6].

With `O=C(Cc1ccccc1)NN1C(=O)/C(=C\c2cccc(O)c2)SC1=Nc1ccccc1`, the growth inhibition was -11% in assay [1]; -18.9% in assay [2]; -6% in assay [3]; 5.9% in assay [4]; -45.3% in assay [5]; -16.9% in assay [6].

For the compound `CC(C)(C)[N]=[V]([Cl])([Cl])[Cl]`, the growth inhibition is 3.65% in assay [1]; -0.65% in assay [2]; -7.3% in assay [3]; -6.35% in assay [4]; -10.6% in assay [5]; -10.1% in assay [6].

Regarding `CC(C)(C)NC(=O)NCc1ccc(Cl)c(Cl)c1`, the growth inhibition in assay [1] is 2.95%; in assay [2], 27.4%; in assay [3], 17.8%; in assay [4], -6.05%; in assay [5], -5.05%; in assay [6], 21.6%.

Take `COc1ccc(/C=N/NC=O)cc1OC`: the growth inhibition is 7.35% in assay [1]; 6.5% in assay [2]; 1.2% in assay [3]; 1.45% in assay [4]; -12.5% in assay [5]; -2.85% in assay [6].

Take `N/C(=N\O)c1ccccc1`: the growth inhibition in assay [1] is 27.1%; in assay [2] it was 0.6%; in assay [3], 13.7%; in assay [4], 15.3%; in assay [5], 4.35%; in assay [6], 23.1%.
